Results filed as inconclusive are left out. Active and inactive are the calls of the source. Unless noted, calls come from the whole dose curve; as a rule, active = well fitted curve in the direction sought with a large enough effect in the repeat runs; inconclusive = weak or mixed curves; inactive = no such curve, though single readings can be large; an effect the other way counts as inactive or inconclusive.
Assays:
[1] = target: Luciferin 4-monooxygenase (Photinus pyralis) (UniProt P08659); experiment: qHTS assay to identify small molecule inhibitors of firefly luciferase (AID 1224835); note: nearly all actives have a fitted effect of over 25% in size
Method in brief: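 Biochemical qHTS: compounds run as interplate titrations against purified firefly enzyme, with D-luciferin and ATP each at its KM concentration. Light output recorded by CCD imaging.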

[2] = qHTS assay to identify small molecule agonists of the constitutive androstane receptor (CAR) signaling pathway - cell viability counter screen (AID 1224836); note: nearly all actives have a fitted effect of over 45% in size
Method in brief: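 Double-stable HepG2 hepatoma cells (hCAR plus CYP2B6-2.2kb) are treated for 23 h at 37 C with test compounds in 15-point concentration series. PK11195 at 0.75 uM final is co-added. Cell viability is quantified by CellTiter-Fluor.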

[3] = qHTS assay to identify small molecule antagonists of the constitutive androstane receptor (CAR) signaling pathway - cell viability counter screen (AID 1224837); note: nearly all actives have a fitted effect of over 45% in size
Method in brief: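 Cytotoxicity counter-screen: CellTiter-Fluor fluorescence after 23 h compound exposure (15-point qHTS) in double-stable HepG2-CYP2B6-hCAR cells, with 50 nM CITCO added.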

[4] = target: Nuclear receptor subfamily 1 group I member 3 (Homo sapiens) (UniProt Q14994); experiment: qHTS assay to identify small molecule antagonists of the constitutive androstane receptor (CAR) signaling pathway (AID 1224838);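 note: HepG2 cells stably expressing hCAR with CYP2B6 luciferase reporter stimulated by CITCO; nearly all actives have a fitted effect of over 40% in size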
Method in brief: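 Antagonism measured as luciferase signal (ONE-Glo, 30 min, room temperature) in CAR-stimulated cells: HepG2-CYP2B6-hCAR double-stable line exposed 24 hr at 37 C to compound in a 15-point series plus 50 nM CITCO.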

[5] = target: Nuclear receptor subfamily 1 group I member 3 (Homo sapiens) (UniProt Q14994); experiment: qHTS assay to identify small molecule agonists of the constitutive androstane receptor (CAR) signaling pathway (AID 1224839); note: nearly all actives have a fitted effect of over 15% in size; note: potency is the fitted concentration of half-maximal effect;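 for activation: HepG2 cells stably carrying human CAR and a CYP2B6 luciferase reporter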
Method in brief: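 Readout: firefly luciferase luminescence via ONE-Glo. System: HepG2 double-stable for hCAR and CYP2B6-2.2kb. Conditions: 15-point compound titration, PK11195 at 0.75 uM final, 24 h incubation.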

[6] = qHTS assay to identify small molecule antagonists of the estrogen related receptor signaling pathway with the pleiotropic PPARgamma coactivator (PGC) from Tox21 10K library - cell viability counter screen (AID 1224840; active = well fitted cell-killing curve with a large enough effect in the repeat runs, not every such curve was filed as active; note: nearly all actives have a fitted effect of over 40% in size)
Method in brief: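 Counter-screen for cytotoxicity: after 17.5 h compound exposure at 37 C, CellTiter-Fluor reagent added to PGC/ERR cells for 30 min and fluorescence read. Cells were seeded at 2,000 per well 6 h before dosing.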

[7] = target: Thyrotropin receptor (Homo sapiens) (UniProt P16473); experiment: qHTS assay to identify small molecule agonists of the thyroid stimulating hormone receptor (TSHR) signaling pathway (AID 1224843; calls by dose curve; note: nearly all actives have a fitted effect of over 45% in size)
Method in brief: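 Agonist-mode screen: TSHR HEK293 cells received test chemicals for half an hour at room temperature, then HTRF cAMP detection reagents for one hour prior to fluorescence measurement. Each chemical ran as a 15-concentration series, triplicated.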

[8] = qHTS assay to identify small molecule agonists of the hypoxia (HIF-1) signaling pathway - cell viability counter screen (AID 1224844; calls by dose curve; note: nearly all actives have a fitted effect of over 50% in size)
Method in brief: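 Cytotoxicity measured by CellTiter-Glo ATP luminescence in the wells also read for beta-lactamase signal. Cells were HRE-bla ME-180 (2,000/well, 0.5% dialyzed FBS), exposed to compounds for 17 h at 37C.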

[9] = qHTS assay to identify small molecule agonists of H2AX (AID 1224845; active = well fitted activation curve with a large enough effect in the signal ratio in the repeat runs, not every such curve was filed as active; the % refers to the signal ratio)
Method in brief: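 Wild-type CHO-K1 cells, plated overnight, exposed 3hr at 37C to 15 concentrations (0.76% DMSO final). Lysed, then HTRF anti-pH2AX (S139) cryptate and anti-H2AX-d2 antibodies, 24 hr room temperature; 665/620 nm emission read.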

[10] = qHTS assay to identify small molecule agonists of H2AX - cell viability counter screen (AID 1224847; calls by dose curve; note: top concentration of the series differs between compounds; nearly all actives have a fitted effect of over 30% in size)
Method in brief: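 For this counter screen, overnight-attached CHO-K1 cells received test compounds (15 concentrations, 0.76% DMSO final); 3 hr later at 37C, CellTiter-Glo reagent was added and luminescence recorded after 30 min at room temperature.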

[11] = qHTS RealTime-Glo MT Cell Viability Assay in HepG2 cells - 24 hour (AID 1224867); note: nearly all actives have a fitted effect of over 50% in size
Method in brief: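 HepG2 cells were seeded at 600 cells/well together with NanoLuc luciferase and a cell-permeant prosubstrate, preincubated 5 h at 37 C/5% CO2, then pin-dosed with compounds in DMSO. Nonlytic luminescence from viable cells was read at each time point.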

[12] = qHTS RealTime-Glo MT Cell Viability Assay in HEK293 cells - 32 hour (AID 1224868); note: top concentration of the series differs between compounds; nearly all actives have a fitted effect of over 50% in size
Method in brief: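 HEK293 cells were seeded at 600 cells/well together with NanoLuc luciferase and cell-permeant prosubstrate, preincubated 5 h at 37 C/5% CO2, then given compound in DMSO by pintool. Luminescence from viable-cell prosubstrate reduction was read repeatedly over 40 h.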

[13] = A CellTox Green Cytotoxicity Assay to monitor cytotoxicity in HEK293 cells - 0 hour (AID 1224869); note: nearly all actives have a fitted effect of over 50% in size
Method in brief: (§1)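 Fluorescence from a DNA-binding dye excluded by viable cells was measured repeatedly in the same HEK293 wells (600 cells/well) during continuous compound exposure at 37 C. Each assay gives one read point: 0, 8, 16, 24, 32 or 40 h.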

[14] = qHTS RealTime-Glo MT Cell Viability Assay in HepG2 cells - 40 hour (AID 1224870); note: nearly all actives have a fitted effect of over 50% in size
Method in brief: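 HepG2 cells (600/well) mixed with RealTime-Glo MT reagent, settled 5 h at 37 C/5% CO2 before compound addition. Nonlytic NanoLuc luminescence from viable-cell prosubstrate reduction read repeatedly during 40 h treatment at 37 C.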

[15] = A CellTox Green Cytotoxicity Assay to monitor cytotoxicity in HEK293 cells - 40 hour (AID 1224871); note: nearly all actives have a fitted effect of over 45% in size
Method in brief: as §1

[16] = qHTS assay to identify small molecule agonists of the estrogen related receptor signaling pathway with the pleiotropic PPARgamma coactivator (PGC) from Tox21 10K library (AID 1224842); note: nearly all actives have a fitted effect of over 15% in size
Method in brief: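 PGC/ERR reporter cell line, 2,000 cells per well, incubated 6 h at 37 C before 23 nL compound in DMSO was added. After 18 h at 37 C, One-Glo luminescence read following 30 min at room temperature.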

[17] = qHTS assay to identify small molecule agonists of the hypoxia (HIF-1) signaling pathway (AID 1224846; active = well fitted activation curve with a large enough effect in the signal ratio in the repeat runs, not every such curve was filed as active; the % refers to the signal ratio)
Method in brief: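 Compounds added to ME-180 cells carrying hypoxia-response-element beta-lactamase reporter (0.5% dialyzed FBS, 5 h preplating), 17 h at 37C; agonist activity detected by CCF4-AM B/G FRET read-out.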

[18] = qHTS assay to identify small molecule agonists of the estrogen related receptor (ERR) signaling pathway from Tox21 library (AID 1224849; calls by dose curve; note: nearly all actives have a fitted effect of over 15% in size); conditions: ERR reporter cell line, ONE-Glo luciferase, 18 h; at 92.4 µM (top of the series) unless noted
Method in brief: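 Luminescent agonist read-out (One-Glo, 30-minute room-temperature incubation) following 18-hour compound treatment at 37 C of the ERR cell line, which had been plated 6 hours before dosing.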

[19] = qHTS assay to identify small molecule antagonists of the estrogen related receptor signaling pathway with the pleiotropic PPARgamma coactivator (PGC) from Tox21 10K library (AID 1224841; call rule not given here)
Method in brief: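 Luminescence (One-Glo, 30 min at room temperature) after 18 h compound treatment at 37 C of PGC/ERR reporter cells plated at 2,000 cells/well and settled 6 h beforehand.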

[20] = qHTS assay to identify small molecule antagonists of the estrogen related receptor (ERR) signaling pathway from Tox21 library (AID 1224848); note: nearly all actives have a fitted effect of over 50% in size
Method in brief: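 Quantitative high-throughput format: ERR reporter cells (2,000/well) pre-incubated 6 h, treated 18 h at 37 C with compounds in DMSO alongside positive and negative controls, then read by ONE-Glo luminescence.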
% is set by controls: 0 for no effect and ±100 for the full control effect.

Luciferin 4-monooxygenase (Photinus pyralis), sequence (P08659 whole entry, looked up): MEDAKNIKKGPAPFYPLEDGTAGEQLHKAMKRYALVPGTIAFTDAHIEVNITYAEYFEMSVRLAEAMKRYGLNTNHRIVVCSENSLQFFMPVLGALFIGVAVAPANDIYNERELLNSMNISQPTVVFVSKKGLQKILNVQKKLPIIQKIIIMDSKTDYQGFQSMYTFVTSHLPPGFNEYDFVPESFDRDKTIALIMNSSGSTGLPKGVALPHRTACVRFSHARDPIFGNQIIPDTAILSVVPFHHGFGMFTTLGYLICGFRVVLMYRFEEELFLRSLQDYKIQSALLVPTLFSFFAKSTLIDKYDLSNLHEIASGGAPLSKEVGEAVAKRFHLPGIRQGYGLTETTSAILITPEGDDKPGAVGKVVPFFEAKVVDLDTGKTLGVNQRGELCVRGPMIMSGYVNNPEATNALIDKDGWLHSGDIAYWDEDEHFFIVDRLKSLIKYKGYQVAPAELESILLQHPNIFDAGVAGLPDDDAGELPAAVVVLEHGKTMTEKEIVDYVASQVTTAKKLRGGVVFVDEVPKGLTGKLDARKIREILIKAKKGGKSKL
Thyrotropin receptor (Homo sapiens), sequence (P16473 whole entry, looked up): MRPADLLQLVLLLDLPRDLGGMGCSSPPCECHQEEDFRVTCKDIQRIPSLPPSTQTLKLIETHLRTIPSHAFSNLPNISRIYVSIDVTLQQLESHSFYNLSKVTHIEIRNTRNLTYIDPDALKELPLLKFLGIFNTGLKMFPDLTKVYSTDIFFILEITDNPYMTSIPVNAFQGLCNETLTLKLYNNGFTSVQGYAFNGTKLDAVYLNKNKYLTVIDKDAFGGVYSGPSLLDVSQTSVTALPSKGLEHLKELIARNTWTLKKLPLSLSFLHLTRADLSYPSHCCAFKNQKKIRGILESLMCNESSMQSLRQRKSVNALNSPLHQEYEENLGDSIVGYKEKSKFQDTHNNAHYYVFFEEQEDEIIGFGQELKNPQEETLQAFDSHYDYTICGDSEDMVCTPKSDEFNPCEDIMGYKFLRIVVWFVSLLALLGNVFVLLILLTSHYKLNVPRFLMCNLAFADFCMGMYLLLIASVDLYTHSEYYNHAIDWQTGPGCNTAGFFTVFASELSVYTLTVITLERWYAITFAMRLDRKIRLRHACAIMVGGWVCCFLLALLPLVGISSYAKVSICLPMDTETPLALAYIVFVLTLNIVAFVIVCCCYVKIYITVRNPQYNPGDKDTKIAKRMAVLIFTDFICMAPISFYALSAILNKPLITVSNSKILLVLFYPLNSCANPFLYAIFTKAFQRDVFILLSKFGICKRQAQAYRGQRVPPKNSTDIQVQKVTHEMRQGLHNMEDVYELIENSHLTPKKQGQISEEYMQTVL
Nuclear receptor subfamily 1 group I member 3 (Homo sapiens), sequence (Q14994 whole entry, looked up): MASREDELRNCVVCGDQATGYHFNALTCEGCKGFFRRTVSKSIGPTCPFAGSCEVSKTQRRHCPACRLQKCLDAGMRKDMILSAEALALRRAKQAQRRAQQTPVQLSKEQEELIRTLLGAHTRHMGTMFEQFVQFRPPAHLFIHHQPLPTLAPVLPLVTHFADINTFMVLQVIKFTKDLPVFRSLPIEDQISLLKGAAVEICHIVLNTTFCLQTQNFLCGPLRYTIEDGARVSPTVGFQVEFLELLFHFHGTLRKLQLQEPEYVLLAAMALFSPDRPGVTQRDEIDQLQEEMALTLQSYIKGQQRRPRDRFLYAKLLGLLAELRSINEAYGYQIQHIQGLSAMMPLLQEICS

NC(=O)c1cc[n+](CC2=C(C(=O)[O-])N3C(=O)[C@@H](NC(=O)Cc4cccs4)[C@H]3SC2)cc1
inactive: Potency [1] | Potency [2] | Potency [3] | Potency [4] | Potency [5] | Potency [6] | Potency [7] | Potency [8] | Potency [9] | Potency [10] | outcome [11] | Potency [12] | Potency [13] | Potency [14] | Potency [15]

CC(C)CC(C)(C)C
active: Potency [5] 63.4 µM
inactive: Potency [1] | Potency [2] | Potency [3] | Potency [4] | Potency [6] | Potency [16] | outcome [17] | Potency [10] | activity change, positive = activation [18] -31.7% | outcome [11] | Potency [14]

CC(CC(C#N)(c1ccccc1)C(C)C)N(C)C (stereo not drawn)
inactive: Potency [1] | Potency [2] | Potency [3] | Potency [4] | Potency [5] | Potency [6] | Potency [19] | Potency [16] | Potency [7] | Potency [9] | outcome [17] | Potency [10] | Potency [20] | activity change, positive = activation [18] 2.64% [at 42.5 µM] | outcome [11] | Potency [12] | Potency [13] | Potency [14]

COC(=O)C(C)(C)C
inactive: Potency [1] | Potency [2] | Potency [3] | Potency [4] | Potency [5] | Potency [6] | Potency [19] | Potency [16] | Potency [7] | Potency [9] | outcome [17] | Potency [10] | Potency [20] | activity change, positive = activation [18] -7.89% | outcome [11] | Potency [13] | Potency [14] | Potency [15]

COC=O
inactive: activity change, negative = inhibition [1] -0.731% [at 10.5 µM] | viability change, negative = cytotoxic [2] -8.98% [at 8.39 µM] | activity change, negative = cytotoxicity [3] -19.2% [at 8.39 µM] | activity, negative = inhibition [4] 0.829% [at 8.39 µM] | activation [5] -2.43% [at 8.39 µM] | viability change, negative = cytotoxic [6] 0.435% [at 8.39 µM] | activity, negative = inhibition [19] 9.85% [at 8.39 µM] | activation [16] 3.43% [at 8.39 µM] | activation [7] 0.0799% [at 8.39 µM] | activation (H2AX phosphorylation) [9] -1.42% [at 14 µM] | activity change, negative = cytotoxicity [10] -3.81% [at 14 µM] | activity, negative = inhibition [20] 14% [at 8.39 µM] | activity change, positive = activation [18] 6.68% [at 8.39 µM] | activity change, negative = cytotoxicity [11] 4.56% [at 6.97 µM] | activity change, negative = cytotoxic [12] 18.9% [at 6.97 µM] | cytotoxicity [13] -7.29% [at 6.97 µM] | activity change, negative = cytotoxic [14] 0.3% [at 6.97 µM] | cytotoxicity increase [15] -12.8% [at 6.97 µM]

CC(=O)S[C@H](C(=O)N[C@H]1Cc2ccccc2[C@H]2CCC[C@@H](C(=O)O)N2C1=O)C(C)C
inactive: Potency [1] | Potency [2] | Potency [3] | Potency [4] | Potency [5] | Potency [6] | Potency [19] | Potency [16] | Potency [7] | Potency [8] | outcome [17] | Potency [20] | activity change, positive = activation [18] 1.31% | outcome [11] | Potency [12] | Potency [13] | Potency [14] | Potency [15]

C1CCN(CN2CCCCC2)CC1
inactive: Potency [1] | Potency [2] | Potency [3] | Potency [4] | Potency [5] | Potency [6] | Potency [7] | Potency [8] | Potency [9] | outcome [17] | Potency [10] | outcome [11] | Potency [13] | Potency [15]

Source: PubChem BioAssay (Tox21)
